Measurements from PubChem BioAssay AID588511 (Johns Hopkins Ion Channel Center, 2011).
Among all 310,000 compounds or so, about 3,600 (1.2%) were called active.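 How the source made its calls: active means ratio plate-corrected score three or more library SD toward inhibition, starting fluorescence score within five deviations; inactive means the rest.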 The list comes from a sample in which actives are over-represented; it also holds similar structures and randomly drawn compounds.

target: Anoctamin-1 (Mus musculus) (UniProt Q8BHY3); test: blockers of mouse ANO1 Ca-activated Cl channel – cell-based, HTS, primary screen (AID 588511); details: HEK293 TMEM16A/YFP iodide influx fluorescence, ionomycin; at 10 µM;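 on normalized B-score (activity score, 25-100; higher = stronger inhibition): score derived from kinetic fluorescence span divided by baseline fluorescence per well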
Sequence (Q8BHY3 whole entry, looked up): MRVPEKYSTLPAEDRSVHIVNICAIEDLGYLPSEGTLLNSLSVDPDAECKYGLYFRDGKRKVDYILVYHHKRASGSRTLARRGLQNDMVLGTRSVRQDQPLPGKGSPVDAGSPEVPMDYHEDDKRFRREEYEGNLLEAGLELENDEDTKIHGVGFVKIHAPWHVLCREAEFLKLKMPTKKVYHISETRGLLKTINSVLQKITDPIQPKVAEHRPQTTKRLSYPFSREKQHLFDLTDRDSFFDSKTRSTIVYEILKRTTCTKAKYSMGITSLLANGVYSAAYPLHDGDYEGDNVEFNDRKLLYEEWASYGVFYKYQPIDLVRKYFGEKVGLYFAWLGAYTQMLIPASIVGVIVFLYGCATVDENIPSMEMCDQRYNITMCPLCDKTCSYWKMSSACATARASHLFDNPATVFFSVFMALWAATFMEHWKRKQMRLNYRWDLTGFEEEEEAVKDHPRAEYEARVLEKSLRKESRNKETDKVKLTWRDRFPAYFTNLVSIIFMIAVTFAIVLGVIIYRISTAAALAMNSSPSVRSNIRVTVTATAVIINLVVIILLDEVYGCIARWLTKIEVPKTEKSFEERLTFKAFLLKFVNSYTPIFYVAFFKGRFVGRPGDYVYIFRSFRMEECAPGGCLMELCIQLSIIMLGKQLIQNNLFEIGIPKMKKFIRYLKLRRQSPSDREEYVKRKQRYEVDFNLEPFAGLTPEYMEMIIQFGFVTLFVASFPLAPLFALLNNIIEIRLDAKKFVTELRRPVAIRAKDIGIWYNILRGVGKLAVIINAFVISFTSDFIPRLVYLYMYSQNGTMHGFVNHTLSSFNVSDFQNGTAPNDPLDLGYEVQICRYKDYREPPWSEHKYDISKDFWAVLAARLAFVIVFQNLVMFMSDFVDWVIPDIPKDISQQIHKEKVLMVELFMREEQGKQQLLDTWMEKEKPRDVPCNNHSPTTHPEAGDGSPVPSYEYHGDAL

SMILES | normalized B-score (activity score, 25-100; higher = stronger inhibition)
N#CC1=C(SCc2ccc(C#N)cc2)N=C(N)C(c2nc(-c3ccccc3)cs2)C12CCCCC2 (centres undefined) | inactive
Cc1ccccc1C(=O)N1CCC(C(=O)Oc2ccc(C#N)cc2)CC1 | inactive
CCN(CC)CCCNC(=O)CCn1nc(-c2ccc(Cl)cc2)ccc1=O | inactive
COc1cc(NC(=O)C2=CC(c3ccco3)=NS(=O)(=O)N2C)cc(OC)c1OC | inactive
Cc1ccc(C)c(N2CCN(C(=O)CCCCCn3c(=S)[nH]c4ccc(N5CCOCC5)cc4c3=O)CC2)c1 | inactive
CCCc1cc(-c2nc(-c3ccc(C)cc3)cs2)ccn1 | inactive
CC(=O)Nc1c2c(nn1-c1ccc(C)cc1C)CS(=O)C2 (centres undefined) | inactive
O=S(=O)(Nc1ccccc1Br)c1cccs1 | inactive
COc1ccc(-c2nn(C)c(=O)c3ccccc23)cc1NC(=O)COc1ccccc1 | inactive
CN(C)S(=O)(=O)c1ccc(Oc2ccc(S(=O)(=O)N(C)C)cc2)cc1 | inactive
CCCCCCOc1ccc(OC(=O)c2cccnc2)cc1 | inactive
Cc1nc(SC(C)C)[nH]c(=O)c1Cc1ccccc1 | inactive
CCC(=O)Nc1nc2ccccc2n1Cc1ccccc1C | inactive
Cc1ccccc1S(=O)(=O)N1[C@@H](c2cccc(Cl)c2)C(C(=O)O)=CC[C@H]1c1ccc(Cl)cc1 | 100 (active)
C=CCn1c(SCC(=O)NCc2ccccc2)nnc1-c1cc(Br)ccc1O | inactive
O=C(CN1C(=O)C2C3C=CC(C3)C2C1=O)Nc1nc(-c2ccccn2)cs1 (centres undefined) | inactive
O=C(CSc1nc(=O)n2ccccc2n1)Nc1ccc2c(c1)OCCO2 | inactive
COC(=O)C1=C(C)NC2=C(C(=O)c3ccccc32)C1c1ccc(-c2ccc(C(=O)O)cc2)o1 (centres undefined) | 25 (active)
CCCn1nnnc1NCc1ccc(OC)cc1 | inactive
Cc1csc(NC(=S)Nc2cccc(Cl)c2)n1 | inactive
CC(=O)Nc1ccc(Sc2ccccc2C(=O)N2CCCC2)cn1 | inactive
COc1ccc(CC(=O)Nc2nc(-c3ccc(F)c(F)c3)cs2)cc1OC | 25 (active)
COc1cccc(CNC(=O)c2cccnc2Sc2ccc(Cl)cc2)c1 | inactive
O=c1c(-c2ccc3c(c2)OCCO3)c(C(F)(F)F)oc2cc(O)cc(O)c12 | inactive
Cc1nc(SCC(=O)N2CC(=O)Nc3ccccc32)c2c(C)c(C)sc2n1 | inactive
CCn1ccnc1CN(C)C(=O)c1cc(COc2ccc(-n3cncn3)cc2)on1 | inactive
Cc1ccc(C(=O)NNC(=O)C(C)Oc2ccc3ccccc3c2)o1 (centres undefined) | inactive

SMILES | normalized B-score (activity score, 25-100; higher = stronger inhibition)
Cc1cc(C)cc(NS(=O)(=O)c2ccc(Oc3ncc(C(F)(F)F)cc3Cl)cc2)c1 | 25 (active)
COc1ccc(/C=C2\SC(=O)N(CCC(=O)NCCCn3ccnc3)C2=O)cc1 | inactive
CCOC(=O)N1CCN(C(=O)c2ccc3c(c2)N(Cc2ccc(C)cc2)CCS3)CC1 | 25 (active)
O=c1ccc2cc(S(=O)(=O)NCCCc3ccccc3)ccc2[nH]1 | inactive
CCNC(=O)NNC(=O)C1CC(c2cccs2)=NO1 (centres undefined) | inactive
COc1ccc(Cl)cc1NC(=O)CCS(=O)(=O)c1cc2c(cc1C)NC(=O)CO2 | 100 (active)
CN(C)c1cc[n+](Cc2ccccc2)cc1 | 25 (active)
Cc1ccc(NC(=O)CN(C)CC(=O)Nc2cccc(F)c2)cc1[N+](=O)[O-] | 100 (active)
O=C(Nc1nc2c(F)cc(F)cc2s1)C1COc2ccccc2O1 (centres undefined) | inactive
COc1ccccc1Oc1ccc(S(=O)(=O)Nc2cccnc2)cc1 | inactive
O=C1NCCn2nc3ccccc3c21 | inactive
O=C(NCCc1ccc(Cl)cc1Cl)c1cc([N+](=O)[O-])c[nH]c1=O | 100 (active)
Cc1ccc(C2(C(F)(F)F)N=C3Sc4cc(C)cc(C)c4N3C(=O)N2)cc1 (centres undefined) | inactive
CCOC(=O)C1CCN(c2ncnc3c2c(-c2ccccc2)cn3-c2ccc(C)cc2)CC1 | inactive
CCc1ccccc1NC(=O)CSc1nnc(CCNC(=O)OC(C)(C)C)o1 | inactive
COC(=O)c1c(C)c(C)nc(N)c1C#N | inactive
CC1(C)O[C@@H]2CC3C4C[C@H](F)C5=CC(=O)C=CC5(C)C4C(O)CC3(C)[C@]2(C(=O)CO)O1 (some centres undefined) | inactive
O=S(=O)(c1ccccc1)N1CCc2ccccc21 | inactive
CCn1c(SCC(=O)NCC2CCCO2)nc2cc(S(=O)(=O)N3CCCCC3)ccc21 (centres undefined) | inactive
COc1ccc(-n2ncc3c2CC(C)(C)CC3NC(=O)CCc2c(C)nn(C)c2C)cc1 (centres undefined) | inactive
CN(C)CCCN(C(=O)c1ccc(S(=O)(=O)N2CCCc3ccccc32)cc1)c1nc2ccc(F)cc2s1 | inactive
Cc1ccc(-c2nn(C(C)(C)C)c3ncnc(N)c23)cc1 | inactive
COc1ccc(NC(=O)c2ccccc2[N+](=O)[O-])cc1OC | inactive
Fc1ccc(-c2nnc(CSc3nnc(-c4ccc5c(c4)OCO5)o3)o2)cc1 | inactive
O=C1CC(N2CCN(C(c3ccccc3)c3ccccc3)CC2)C(=O)N1 (centres undefined) | inactive
Fc1cc(F)c2nc(N3CCOCC3)sc2c1 | inactive
O=C(CC1C(=O)NCCN1CC(c1ccccc1)c1ccccc1)NCCc1cn[nH]c1 (centres undefined) | inactive
